Reference: the supplement of paper PMC10849652
Of roughly 7,900 targets only a part is listed; those with a hit were picked by preference. About 0.6% of all pairs of compound and target were hits.

compound: C1COCCN1CCN2C3=CC=CC=C3N=C2NC(=O)C4=CC(=CC=C4)[N+](=O)[O-] [IRAK-1-4 Inhibitor I]; experiment: log2 fold change, soluble protein after heating vs DMSO (PISA); higher = thermal stabilisation; K562 cells, 10 uM, 30 min; active = over 0.2 and 3.5 SD of the protein, either way, in both replicates (recomputed)
How it was run: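 K562 cells at 2×10^6 cells/mL were treated with 10 μM compound for 30 min. Aliquots were heated for 3 min across 48°C-58°C, pooled, and extracted in PBS with 0.5% NP-40 at 4°C; soluble protein was the supernatant after 21,000xg for 90 min. Soluble protein was quantified by TMTpro 16plex LC-MS/MS with channel sums equalised, and reported as log2 fold change in thermal stability against DMSO controls, with values from duplicates.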

Chain of UniProt Q53H47 (Q53H47 whole entry, looked up): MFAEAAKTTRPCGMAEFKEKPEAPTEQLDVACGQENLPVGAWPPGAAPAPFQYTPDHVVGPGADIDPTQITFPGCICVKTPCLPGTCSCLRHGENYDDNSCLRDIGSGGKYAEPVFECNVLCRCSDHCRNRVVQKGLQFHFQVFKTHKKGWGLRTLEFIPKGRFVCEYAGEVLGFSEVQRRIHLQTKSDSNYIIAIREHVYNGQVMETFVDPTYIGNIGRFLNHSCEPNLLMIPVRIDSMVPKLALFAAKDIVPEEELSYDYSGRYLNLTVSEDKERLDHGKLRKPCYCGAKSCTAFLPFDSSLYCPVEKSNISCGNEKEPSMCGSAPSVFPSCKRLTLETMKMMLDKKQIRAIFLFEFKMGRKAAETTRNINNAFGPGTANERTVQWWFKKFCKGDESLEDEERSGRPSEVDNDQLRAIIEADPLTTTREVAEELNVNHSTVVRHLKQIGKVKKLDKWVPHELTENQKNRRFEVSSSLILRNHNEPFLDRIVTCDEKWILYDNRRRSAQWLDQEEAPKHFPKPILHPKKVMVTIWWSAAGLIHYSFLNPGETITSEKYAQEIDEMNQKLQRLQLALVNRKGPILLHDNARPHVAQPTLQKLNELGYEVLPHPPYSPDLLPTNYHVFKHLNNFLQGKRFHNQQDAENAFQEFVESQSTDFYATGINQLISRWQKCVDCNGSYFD
Chain of UniProt Q7L4I2 (Q7L4I2 whole entry, looked up): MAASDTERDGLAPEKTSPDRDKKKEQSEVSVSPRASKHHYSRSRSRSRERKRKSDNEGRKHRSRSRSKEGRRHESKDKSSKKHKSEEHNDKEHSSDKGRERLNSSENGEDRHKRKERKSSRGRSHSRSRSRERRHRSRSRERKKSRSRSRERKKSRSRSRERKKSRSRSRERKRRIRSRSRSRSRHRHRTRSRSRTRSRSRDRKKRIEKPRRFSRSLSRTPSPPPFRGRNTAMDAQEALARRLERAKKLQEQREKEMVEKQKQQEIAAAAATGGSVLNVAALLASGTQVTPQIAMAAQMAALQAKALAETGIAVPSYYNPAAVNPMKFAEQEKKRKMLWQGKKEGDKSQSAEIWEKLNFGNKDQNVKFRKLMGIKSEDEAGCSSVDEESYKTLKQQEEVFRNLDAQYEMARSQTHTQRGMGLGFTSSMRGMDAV
Chain of UniProt O43665 (O43665 whole entry, looked up): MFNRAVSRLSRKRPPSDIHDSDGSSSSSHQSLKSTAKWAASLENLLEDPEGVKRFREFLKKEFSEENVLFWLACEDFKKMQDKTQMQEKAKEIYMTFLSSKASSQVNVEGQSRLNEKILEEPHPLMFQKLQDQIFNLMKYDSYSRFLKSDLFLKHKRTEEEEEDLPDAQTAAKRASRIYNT
Chain of UniProt Q9UKL0 (Q9UKL0 whole entry, looked up): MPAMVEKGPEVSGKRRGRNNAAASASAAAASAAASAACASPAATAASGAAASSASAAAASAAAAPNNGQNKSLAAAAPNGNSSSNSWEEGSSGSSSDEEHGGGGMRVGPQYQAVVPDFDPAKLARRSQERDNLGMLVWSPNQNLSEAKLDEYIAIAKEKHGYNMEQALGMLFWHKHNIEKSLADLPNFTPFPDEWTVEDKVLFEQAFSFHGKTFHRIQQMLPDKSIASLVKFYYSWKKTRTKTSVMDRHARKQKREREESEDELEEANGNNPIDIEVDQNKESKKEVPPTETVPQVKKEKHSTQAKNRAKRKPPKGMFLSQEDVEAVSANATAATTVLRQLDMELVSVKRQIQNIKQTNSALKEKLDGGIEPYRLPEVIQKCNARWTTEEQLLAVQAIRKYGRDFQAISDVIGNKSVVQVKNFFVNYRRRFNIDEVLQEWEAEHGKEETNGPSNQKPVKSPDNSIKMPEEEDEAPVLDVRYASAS
Chain of UniProt O94979 (O94979 whole entry, looked up): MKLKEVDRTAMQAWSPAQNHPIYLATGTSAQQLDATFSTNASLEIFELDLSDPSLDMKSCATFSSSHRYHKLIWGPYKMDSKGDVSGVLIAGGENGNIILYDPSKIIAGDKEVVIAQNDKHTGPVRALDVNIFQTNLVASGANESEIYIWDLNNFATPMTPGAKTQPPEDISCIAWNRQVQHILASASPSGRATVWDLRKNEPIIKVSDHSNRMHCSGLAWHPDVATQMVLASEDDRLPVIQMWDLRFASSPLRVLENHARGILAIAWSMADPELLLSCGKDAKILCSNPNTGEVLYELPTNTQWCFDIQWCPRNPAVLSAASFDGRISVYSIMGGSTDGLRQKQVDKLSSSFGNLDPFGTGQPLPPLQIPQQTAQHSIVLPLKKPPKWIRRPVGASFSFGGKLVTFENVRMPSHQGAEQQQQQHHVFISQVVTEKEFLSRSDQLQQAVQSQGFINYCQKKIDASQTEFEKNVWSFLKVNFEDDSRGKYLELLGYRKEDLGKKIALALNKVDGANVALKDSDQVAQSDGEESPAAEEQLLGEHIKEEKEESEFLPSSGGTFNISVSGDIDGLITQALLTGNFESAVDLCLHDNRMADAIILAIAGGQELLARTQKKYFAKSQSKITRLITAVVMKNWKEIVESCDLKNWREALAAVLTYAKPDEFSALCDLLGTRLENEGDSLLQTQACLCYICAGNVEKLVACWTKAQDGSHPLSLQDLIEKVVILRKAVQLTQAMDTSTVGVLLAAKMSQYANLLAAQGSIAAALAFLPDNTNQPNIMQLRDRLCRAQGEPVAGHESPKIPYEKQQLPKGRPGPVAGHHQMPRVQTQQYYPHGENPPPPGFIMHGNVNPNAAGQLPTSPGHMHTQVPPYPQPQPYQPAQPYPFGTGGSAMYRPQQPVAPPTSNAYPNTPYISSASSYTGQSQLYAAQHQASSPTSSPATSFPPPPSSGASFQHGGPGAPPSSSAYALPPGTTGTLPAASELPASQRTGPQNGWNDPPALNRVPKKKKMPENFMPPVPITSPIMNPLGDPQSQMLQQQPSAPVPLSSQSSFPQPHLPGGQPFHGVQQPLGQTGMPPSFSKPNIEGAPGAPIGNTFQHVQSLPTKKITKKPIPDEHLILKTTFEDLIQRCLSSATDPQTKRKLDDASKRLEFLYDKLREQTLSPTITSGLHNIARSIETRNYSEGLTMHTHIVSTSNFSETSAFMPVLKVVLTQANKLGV
Chain of UniProt P51148 (P51148 whole entry, looked up): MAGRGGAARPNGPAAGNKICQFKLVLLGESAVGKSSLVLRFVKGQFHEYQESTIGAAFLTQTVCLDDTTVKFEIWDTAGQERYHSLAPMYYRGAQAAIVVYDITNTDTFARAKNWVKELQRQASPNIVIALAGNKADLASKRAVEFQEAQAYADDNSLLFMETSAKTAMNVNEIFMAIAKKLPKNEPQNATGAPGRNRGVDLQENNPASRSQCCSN
Chain of UniProt P52306 (P52306 whole entry, looked up): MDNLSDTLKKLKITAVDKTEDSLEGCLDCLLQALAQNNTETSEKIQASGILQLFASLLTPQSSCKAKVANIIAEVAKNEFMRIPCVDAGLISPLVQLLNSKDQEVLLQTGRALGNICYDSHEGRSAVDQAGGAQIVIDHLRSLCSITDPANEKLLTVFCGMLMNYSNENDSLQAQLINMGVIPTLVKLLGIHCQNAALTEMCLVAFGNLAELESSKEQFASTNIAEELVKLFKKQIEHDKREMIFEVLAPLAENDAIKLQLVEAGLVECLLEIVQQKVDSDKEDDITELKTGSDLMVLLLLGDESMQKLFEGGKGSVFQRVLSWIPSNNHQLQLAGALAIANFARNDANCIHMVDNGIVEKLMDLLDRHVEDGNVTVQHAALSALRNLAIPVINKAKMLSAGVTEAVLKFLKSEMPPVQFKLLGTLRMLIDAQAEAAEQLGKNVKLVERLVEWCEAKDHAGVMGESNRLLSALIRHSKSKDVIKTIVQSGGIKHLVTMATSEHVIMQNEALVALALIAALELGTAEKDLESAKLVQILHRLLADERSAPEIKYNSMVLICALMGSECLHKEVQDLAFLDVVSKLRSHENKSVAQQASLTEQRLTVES
Chain of UniProt O43818 (O43818 whole entry, looked up): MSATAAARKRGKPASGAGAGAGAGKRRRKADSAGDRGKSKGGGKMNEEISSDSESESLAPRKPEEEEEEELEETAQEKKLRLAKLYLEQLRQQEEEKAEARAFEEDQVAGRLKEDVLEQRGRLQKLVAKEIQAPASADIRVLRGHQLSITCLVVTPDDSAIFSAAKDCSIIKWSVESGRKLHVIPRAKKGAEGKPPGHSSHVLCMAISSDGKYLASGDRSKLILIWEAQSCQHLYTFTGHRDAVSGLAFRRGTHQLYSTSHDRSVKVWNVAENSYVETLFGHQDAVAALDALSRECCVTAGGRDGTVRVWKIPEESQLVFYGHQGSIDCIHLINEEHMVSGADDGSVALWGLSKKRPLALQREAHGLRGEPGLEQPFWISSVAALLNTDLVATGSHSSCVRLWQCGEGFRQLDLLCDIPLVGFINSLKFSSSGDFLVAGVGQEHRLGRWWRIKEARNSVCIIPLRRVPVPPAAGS
Chain of UniProt Q6NT16 (Q6NT16 whole entry, looked up): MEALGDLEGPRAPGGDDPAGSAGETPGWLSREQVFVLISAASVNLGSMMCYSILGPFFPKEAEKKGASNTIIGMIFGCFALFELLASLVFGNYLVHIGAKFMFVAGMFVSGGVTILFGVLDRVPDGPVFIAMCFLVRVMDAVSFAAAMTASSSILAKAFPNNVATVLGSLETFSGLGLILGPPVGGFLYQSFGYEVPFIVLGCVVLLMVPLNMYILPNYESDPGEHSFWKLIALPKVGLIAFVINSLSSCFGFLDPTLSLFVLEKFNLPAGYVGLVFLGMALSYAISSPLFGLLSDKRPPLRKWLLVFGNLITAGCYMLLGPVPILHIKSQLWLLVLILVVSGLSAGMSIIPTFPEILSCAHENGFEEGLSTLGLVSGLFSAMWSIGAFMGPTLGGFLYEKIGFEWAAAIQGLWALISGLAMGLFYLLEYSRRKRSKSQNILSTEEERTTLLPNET

log2 fold change, inactive:
RPS6KA1 isoform 2 (UniProt Q15418) -0.013, RRP9 (UniProt O43818) -0.043, SLC19A1 (UniProt P41440) 0.017, RBM12 (UniProt Q9NTZ6) -0.042, RNF167 (UniProt Q9H6Y7) -0.001, SEPTIN5 (UniProt Q99719) 0.014, RUNX1 isoform 8 (UniProt Q01196) -0.102, RAP1GDS1 isoform 5 (UniProt P52306) -0.044, RBM33 (UniProt Q96EV2) -0.058, RSRC2 (UniProt Q7L4I2) 0.03, RGS10 (UniProt O43665) 0.046, SEC31A (UniProt O94979) -0.076, RPTOR (UniProt Q8N122) 0, RPS16 (UniProt P62249) -0.137, RELA (UniProt Q04206) -0.011, RCOR1 (UniProt Q9UKL0) -0.037, SETMAR (UniProt Q53H47) 0.093, RAB5C isoform 2 (UniProt P51148) 0.015, ROCK2 (UniProt O75116) -0.037, ROCK1 (UniProt Q13464) -0.019, SLC18B1 (UniProt Q6NT16) 0.135, SAAL1 (UniProt Q96ER3) 0.019, RPS2 (UniProt P15880) -0.101
